Laboratory results published in PubChem BioAssay (NCI).
This is part of a sample that, as a whole, favours compounds with a hit. Of some 83,000 tested, about 20% had one in any assay.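 The test compound was applied at a single concentration to cells in 96-well plates for 48 hours, and percent growth was recorded.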 Unmarked numbers belong to inactive results. Calls of active or inactive are those of the source. Rule for the calls: active = growth percent below 10; inactive = the rest.

Tests used:
Test in all cases: NCI-60 one-dose screen, 48 h (100 = growth as untreated, 0 = no growth, -100 = all killed)
Conditions in all cases: 10 µM unless noted
[1] = test system: HT29 colon
[2] = test system: SNB-75 CNS
[3] = test system: SNB-19 CNS
[4] = test system: U251 CNS
[5] = test system: PC-3 prostate
[6] = test system: SK-MEL-5 melanoma
[7] = test system: UACC-62 melanoma
[8] = test system: LOX IMVI melanoma
[9] = test system: SK-MEL-28 melanoma
[10] = test system: SK-MEL-2 melanoma
[11] = test system: EKVX NSCLC
[12] = test system: SN12C renal
[13] = test system: UO-31 renal
[14] = test system: TK-10 renal
[15] = test system: ACHN renal
[16] = test system: CAKI-1 renal
[17] = test system: A498 renal
[18] = test system: CCRF-CEM leukemia
[19] = test system: MOLT-4 leukemia

Structure (SMILES) | growth [1] | growth [2] | growth [3] | growth [4] | growth [5] | growth [6] | growth [7] | growth [8] | growth [9] | growth [10] | growth [11] | growth [12] | growth [13] | growth [14] | growth [15] | growth [16] | growth [17] | growth [18] | growth [19]
COC(=O)c1cc(-c2ccc(OC)cc2)[nH]c1N/N=C/c1c(Cl)cccc1Cl | -56.5% (active) | -10.6% (active) | 19.1% | 7.09% (active) | 16.2% | -2.73% (active) | 21.3% | 24.2% | 34% | 52.9% | 20.1% | 26% | 27.9% | 47.8% | 39.3% | -5.7% (active) | -2.53% (active) | 12.2% | 12.4%
COc1cc(/C=C/C(=O)c2cccc(Nc3nc(Nc4ccccc4)nc(Nc4ccccc4)n3)c2)cc(OC)c1OC | 48.8% | 52.8% | 93.9% | 29.8% | 24.7% | 51% | 64% | 45.3% | 68.9% | 53.6% | 66.1% | 84.2% | 35.3% | 66.3% | 68.3% | 75.5% | 68.8% | 6.56% (active) | 9.67% (active)
CC(C)CCNC(=O)Cn1cccc(NC(=O)OCc2ccccc2)c1=O | 108% | 79.9% | 103% | 101% | 92.3% | 96.1% | 111% | 89.8% | 98.8% | 112% | 101% | 103% | 76% | 130% | 103% | 70.3% | 117% | 96.6% | 106%
Fc1cc(F)cc(C(c2c[nH]c3ccccc23)c2c[nH]c3ccccc23)c1 | 99.1% | 106% | 104% | 101% | 67.1% | 88.2% | 84.9% | 83.5% | 101% | 58.8% | 80.6% | 95.7% | 52.9% | 144% | 87.7% | 90.9% | 71.7% | 89.1% | 81.8%
CCN(CC)CCOc1ccc(C(=C(C)c2ccc(Cl)cc2)c2ccc(OCCN(CC)CC)cc2)cc1 | -74.8% (active) | -92.6% (active) | -81.8% (active) | -81.6% (active) | -59.3% (active) | -98% (active) | -78.1% (active) | -88.5% (active) | -88.5% (active) | -60.2% (active) | 26.1% | -83.7% (active) | -92.8% (active) | -87.2% (active) | -88.3% (active) | -95.7% (active) | 7.66% (active) | -62.8% (active) | -64.2% (active)
Nc1nc2c([nH]1)c1[nH]c3ccccc3c1c1[nH]c3ccccc3c21 | 3.16% (active) | 44.5% | 62.4% | -6.57% (active) | 34.9% | 58.7% | -31.9% (active) | 4.23% (active) | -77.5% (active) |  | 73.5% | 75.6% | 62.9% | 91.4% | 59.1% | 83.2% | 134% | -3.64% (active) | -12.5% (active)
COc1ccc(C2c3sc4c(F)cccc4c3Oc3nc[nH]c(=O)c32)cc1 (stereo not drawn) | 107% | 88.2% | 79% | 89.7% | 65.8% | 75.4% | 60.1% | 82.9% | 92.6% | 97.8% | 71.2% | 77.8% | 47.6% | 110% | 72.7% | 76.6% | 95% | 85.3% | 84.2%
O=C1c2cc(Cl)ccc2S(=O)(=O)c2c(NCCCNCCO)nc3ccccc3c21 | -78.8% (active) | 32.6% | 56.4% | -15.8% (active) | -14.2% (active) | 11.3% | 2.05% (active) | -76.8% (active) | 6.11% (active) | 23% | 33.2% | -46% (active) | -94.4% (active) | -79.6% (active) | -99.9% (active) | 6.57% (active) | 57.3% | -22.2% (active) | -19% (active)
Cc1ccc(-c2cc(-c3ccc(Cl)cc3)nc(NC(=O)c3cccnc3)n2)cc1 | 109% | 99.8% | 94.6% | 101% | 85.5% | 93.6% | 76% | 95.7% | 106% | 109% | 102% | 103% | 79% | 115% | 103% | 94.2% | 111% | 106% | 93.2%
CC(C)CCC[C@@H](C)[C@H]1CC[C@H]2[C@@H]3CC=C4C[C@@H](C(C(=O)O)C(=O)O)CC[C@]4(C)[C@H]3CC[C@]12C | -35.1% (active) | -61.1% (active) | 18.6% | -46.8% (active) | -5.95% (active) | -96% (active) | -53.4% (active) | -29.3% (active) | -49.6% (active) | -58.5% (active) | -32.4% (active) | -12.2% (active) | -53.4% (active) | -52% (active) | -17.7% (active) | -51% (active) | -84.4% (active) | -24.3% (active) | -56.2% (active)
CN(C)CCNC(=O)c1cccc(-c2cnc3ccc(-c4ccc5c(c4)OCO5)nn23)c1 | 10.9% | 73.2% | 84.3% | 86.1% | 61.5% | 90.8% | 81.8% | 20.7% | 99.5% | 69.8% | 90% | 70.8% | 36.8% | 75.9% | 47.8% | 36.8% | 90.7% | 75.7% | 59.4%
CCSc1nc(NC)c2cc(-c3ccc(C(F)(F)F)cc3)ccc2n1 | 98.9% | 99.4% | 97% | 103% | 94.9% | 97.9% | 92.9% |  | 95% | 98.2% | 96.6% | 95.1% | 92.2% | 121% | 97.6% | 96.3% | 112% | 95.6% | 93.4%
Cc1ccc(/C=C2\CN(C(=O)OC(C)(C)C)C/C(=C\c3ccc(C)cc3)C2=O)cc1 | -49.9% (active) | 79.7% | 71.4% | 12.4% |  | 78.9% | 56.5% | -63.2% (active) | 87.3% | 83.8% | 84.3% | 60.7% | 66.9% | 87% | 20.3% | 61% | 67.6% |  | 34.7%
